A short description of test [1]: SK-BR-3 cell growth inhibitors, pilot screen, 24 h, human (AID 572;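 active = viability at or below 10% of carrier control in both of two separate runs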;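 also: compound exposure lasted between 18 and 24 h rather than exactly 24 h; 100% = carrier-treated control wells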). The settings on record: SK-BR-3 viability, CellTiter-Glo luminescence, at 10 µM, stronger effect = lower value.
Test [2] in a line: HUVEC growth inhibition – cell-based, human, primary screen (AID 575;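 active = viability at or below 30% in both replicate assays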;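 also: 100% = median of untreated cell wells with 0.1% DMSO on each plate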). The conditions noted are these: HUVEC proliferation, CellTiter-Glo luminescence, 72 h; at 10 µM; stronger effect = lower value. Background: ATP-based viability assays read luminescence as a measure of living cells.
Test [3] can be described thus: growth inhibitors of H69AR lung tumor, primary screen, human, duplicate replicates (AID 580).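 Also: 100% = mean luminescence of untreated wells and 0% = no signal.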 The conditions noted are these: H69AR lung tumor cells viability, ATP luminescence, 72 h; at 10 µM; stronger effect = lower value.
A short description of test [4]: reversal of MRP1-mediated doxorubicin resistance, pilot screen, H69AR cells, doxorubicin co-treatment (AID 601;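 active = viability loss from added drug above about 55%, and viability with drug at most 40%, in both replicates, limit read from the data, passing the limit was not always enough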). The settings on record: CellTiter-Glo, 72 h, at 10 µM; for differential viability (reversal): stronger effect = higher value.
Test [5] is described as follows: 384-well plate pilot, post-Golgi transport modulator project, inhibition of yeast transport mutant growth (AID 636; in the data active = inhibition above about 31%). The conditions noted are these: absorbance 615 nm, about 18 h, stronger effect = higher value.
A short description of test [6]: growth suppression of yeast trafficking mutant, preliminary HTS, modulators of trafficking downstream of Golgi apparatus project, 1536-format plate, OD 615 nm (AID 637; in the data active = inhibition above about 30%). The settings on record: yeast transport mutant growth, absorbance 615 nm, 18 h; stronger effect = higher value.
Test [7] can be described thus: OD615 S. cerevisiae growth inhibition, permissive medium, pilot counter-assay, permissive growth control for S. cerevisiae lifespan shortening project (AID 705;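 active = growth inhibition above 25% in both replicates, a cutoff set 3 SD above the mean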). The settings on record: OD615, 24 h, at 10 µM, stronger effect = higher value.
The nature of test [8]: Restrictive medium S. cerevisiae growth inhibition, OD615, pilot screen of yeast lifespan reduction project, restrictive growth control (AID 706;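 active = growth inhibition above a set limit, 3 SD over mean compound inhibition, in both replicates, cut at about 43% in these data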;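 also: modified DeaD lifespan yeast strain shifted to restrictive glucose medium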). The conditions noted are these: OD615, 48 h, at 10 µM, stronger effect = higher value.
The nature of test [9]: viability gain of MRP-1-high H69AR cells under doxorubicin, pilot screen, MRP-1 activator project, CellTiter-Glo, duplicate (AID 807;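 active = viability increase at or above a cutoff of the median across tested compounds plus 3 SD, cut at about 8.5% in these data, passing the limit was not always enough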;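 also: compound pretreatment 18-22 h then 72 h combined with doxorubicin; 0% = doxorubicin alone and 100% = vehicle without doxorubicin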). The conditions noted are these: H69AR viability with doxorubicin, CellTiter-Glo luminescence; at 10 µM; stronger effect = higher value.
The nature of test [10]: growth suppression of beta-catenin knockout HCT116, pilot screen, human colon tumor cells (AID 823;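 active = cell viability at or below a set limit in both duplicate runs, the limit being the all-compound median minus 4 SD, cut at about 23% in these data, passing the limit was not always enough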;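 also: 0% = wells killed by 20 µM Hyamine and 100% = untreated DMSO cell wells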). The conditions noted are these: CellTiter-Glo, 60 h, at 10 µM, stronger effect = lower value.
Test [11] in a line: growth suppression of PTEN-deleted HCT116, pilot screen, cell-based, HCT116 clonal line, CellTiter-Glo (AID 824;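 active = viability at or below 27.92% in each of two runs, the all-compound median minus 4 SD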;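 also: 0% = 20 µM Hyamine control and 100% = vehicle cell control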). The conditions noted are these: 60 h, at 10 µM, stronger effect = lower value.
Test [12] can be described thus: inhibitors of the yeast RAM network, pilot screen, dse1pr::URA3 reporter, 5-FOA selection (AID 869;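 active = inhibition over a set limit, the all-compound mean plus 3 SD, in both replicate runs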;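 also: 0% = DMSO wells with no growth and 100% = 10 µM 1-NA-PP1 with full growth; RAM network block rescues cells from 5-FOA so hits raise OD615 growth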). The conditions noted are these: S. cerevisiae dse1pr::URA3 5-FOA growth, OD615, 2 d; at 10 µM; stronger effect = higher value; strain carries analog-sensitive mutant Cbk1 kinase.
Test [13] in a line: RAM signaling pathway blockade in yeast – S. cerevisiae, Pdr1DBD-CYC8 efflux-inhibited sensitized strain, primary screen (AID 1298;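 active = RAM network inhibition above 8.4% in each of two replicates, 3 SD over the compound average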;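 also: 0% = DMSO untreated cells without growth and 100% = 10 µM 1-NA-PP1 full growth; higher means more yeast growth rescued from 5-FOA killing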). The settings on record: S. cerevisiae cbk1-as DSE1-URA3 strain, 5-FOA growth OD615, 2 d; at 50 µM; stronger effect = higher value.
Where [14] appears, read: H69AR cells + 2 uM doxorubicin, measured here: viability with 2 uM doxorubicin, stronger effect = lower value.
Where [15] appears, read: H69AR cells, compound alone cytotoxicity.

Records with an inconclusive call do not appear. Activity calls are given as the source filed them.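 The calls were made as follows, unless noted: active = viability at or under a set limit in both replicates, limit being median viability minus 3 SD (cut at about 48% in these data, passing the limit was not always enough); inconclusive = at or under the limit in just one replicate; inactive = at or above the limit in both replicates.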

The viability is a read-out of living cells in per cent, often relative to untreated cells. The inhibition is the change of the read-out against control, counted positive when it falls.

For the compound `COCCN1C=C(C(=O)OC)C(c2cc3c(cc2Br)OCO3)C(C(=O)OC)=C1`, the viability in test [1] was 97% (inactive); in test [2], 89.2% (inactive); in [3] it was 84.5% (inactive); in [4] (setting [14]), 81.2%; in test [4] (setting [15]), 84.5%; in test [10], 58.3% (inactive). In addition, the viability in test [11] is 58.6% (inactive). For the same compound, the differential viability (reversal) in test [4] (H69AR cells + 2 uM doxorubicin) is 3.38% (inactive). Further, the inhibition in [5] was -4.13% (inactive); in test [6], -1.09% (inactive); in test [12] it was 0.41% (inactive). Besides, the figures for the growth inhibition in test [7] and in test [8] were -12.8% (inactive) and -14.6% (inactive), respectively. In addition, in test [9], the viability increase is -1.16% (inactive). For the same compound, in test [13], the RAM network inhibition is 0.62% (inactive).
In the case of `CC(=O)NCCc1ccc(S(=O)(=O)NCc2ccc3c(c2)OCO3)cc1`, the viability in test [1] is 91% (inactive); in test [2], 91.9% (inactive); in [3] it was 103% (inactive); in [4] (setting [14]), 91.3%; in test [4] (setting [15]), 103%; in test [10] it was 96.1% (inactive). In addition, the viability in test [11] was 97.1% (inactive). Besides, the differential viability (reversal) in [4] (H69AR cells + 2 uM doxorubicin) is 12% (inactive). Further, the figures for the inhibition in test [5], in test [6] and in test [12] were -8.27% (inactive), -6.18% (inactive) and 1.12% (inactive), respectively. Moreover, the growth inhibition in test [7] is -15.2% (inactive); in test [8] it was -5.52% (inactive). For the same compound, the viability increase in [9] was 0.44% (inactive). Also, in test [13], the RAM network inhibition is 1.84% (inactive).
In the case of `O=C(CCNS(=O)(=O)c1cccs1)Nc1ccccc1F`, the viability is 81% (inactive) in test [1]; 121% (inactive) in [2]; 108% (inactive) in [3]; 99.2% in test [4] (setting [14]); 108% in test [4] (setting [15]); 90.8% (inactive) in [10]. In addition, the viability in [11] is 92.8% (inactive). Moreover, the differential viability (reversal) in [4] (H69AR cells + 2 uM doxorubicin) was 8.57% (inactive). In addition, the inhibition in test [5] is -6.49% (inactive); in test [6], 0.55% (inactive); in [12] it was 0.805% (inactive). Moreover, the growth inhibition in test [7] was -26.3% (inactive); in test [8], -12.8% (inactive). The viability increase in test [9] was -0.31% (inactive). For the same compound, the RAM network inhibition in [13] is 2.55% (inactive).
Consider `COc1ccc(NC(=O)CC2CCCCC2)cc1OC`, for which the viability is 96% (inactive) in [1]; 94.6% (inactive) in [2]; 103% (inactive) in test [3]; 90.2% in test [4] (setting [14]); 103% in test [4] (setting [15]); 96.3% (inactive) in test [10]. The viability in test [11] was 93.4% (inactive). Moreover, in test [4] (H69AR cells + 2 uM doxorubicin), the differential viability (reversal) is 12.8% (inactive). Moreover, the inhibition in test [5] is -6% (inactive); in test [6], -1.09% (inactive); in [12], 2.6% (inactive). Moreover, the figures for the growth inhibition in [7] and in [8] were -9.11% (inactive) and -10.4% (inactive), respectively. In addition, the viability increase in test [9] was -0.97% (inactive). For the same compound, in test [13], the RAM network inhibition is 6.64% (inactive).
`O=C(CSc1nnnn1-c1ccccc1)Nc1ccc(Cl)cc1`: the viability in test [1] is 100% (inactive); in test [2], 99.1% (inactive); in [3] it was 89.7% (inactive); in test [4] (setting [14]), 83.2%; in [4] (setting [15]), 89.7%; in test [10], 74% (inactive). Further, the viability in [11] was 76.8% (inactive). For the same compound, in [4] (H69AR cells + 2 uM doxorubicin), the differential viability (reversal) was 6.46% (inactive). The inhibition is 2.13% (inactive) in test [5], 6% (inactive) in test [6] and 3.12% (inactive) in test [12]. Besides, the growth inhibition is -4.88% (inactive) in test [7] and 4.24% (inactive) in [8]. The viability increase in test [9] was -3.86% (inactive). Further, the RAM network inhibition in [13] is 2.55% (inactive).
For the compound `Cc1ccc(C(=O)Nc2ccc(Cl)cn2)cc1S(=O)(=O)N1CCOCC1`, the viability in [1] is 90% (inactive); in test [2], 78.3% (inactive); in test [3], 81.5% (inactive); in test [4] (setting [14]), 93%; in test [4] (setting [15]), 81.5%; in [10], 86.4% (inactive). In addition, in test [11], the viability is 79.9% (inactive). The differential viability (reversal) in test [4] (H69AR cells + 2 uM doxorubicin) was -11.5% (inactive). In addition, the values for the inhibition in test [5], in test [6] and in test [12] were 0.39% (inactive), 5% (inactive) and 1.39% (inactive), respectively. Further, the growth inhibition in test [7] was -3.23% (inactive); in [8], 0.715% (inactive). The viability increase in test [9] was 1.52% (inactive). Also, the RAM network inhibition in test [13] was 5.97% (inactive).
Take `CCOC(=O)C1=C(CS(=O)(=O)c2ccc(F)c(C)c2)NC(=O)NC1c1ccc(O)c(O)c1` (stereo not given): the viability in test [1] was 112% (inactive); in [2] it was 85.2% (inactive); in [3], 92.6% (inactive); in test [4] (setting [14]) it was 83.4%; in test [4] (setting [15]) it was 92.6%; in [10], 99.1% (inactive). Further, in test [11], the viability was 94.8% (inactive). Also, the differential viability (reversal) in test [4] (H69AR cells + 2 uM doxorubicin) was 9.16% (inactive). In addition, the inhibition in test [5] is -4.13% (inactive); in test [6], -7.54% (inactive); in test [12], -0.51% (inactive). Further, the growth inhibition in test [7] is 0.775% (inactive); in [8] it was -9.4% (inactive). The viability increase in test [9] was -1.64% (inactive). In addition, the RAM network inhibition in [13] was 1.66% (inactive).
Consider `COc1ccccc1OCCNC(=O)c1cccs1`, for which the viability is 84% (inactive) in test [1]; 115% (inactive) in test [2]; 91.1% (inactive) in [3]; 81.6% in test [4] (setting [14]); 91.1% in test [4] (setting [15]); 97.9% (inactive) in test [10]. For the same compound, the viability in [11] is 103% (inactive). Further, in test [4] (H69AR cells + 2 uM doxorubicin), the differential viability (reversal) was 9.52% (inactive). For the same compound, the inhibition in [5] was -3.33% (inactive); in test [6] it was -0.18% (inactive); in [12], 1.21% (inactive). The results for the growth inhibition in test [7] and in test [8] were -6.5% (inactive) and 3.83% (inactive), respectively. Moreover, in test [9], the viability increase was 0.85% (inactive). Further, the RAM network inhibition in test [13] was 7.11% (inactive).
Consider `COc1ccc(NC(=O)Nc2ccc(N3CCCC3=O)cc2)cc1OC`, for which the viability in [1] was 126% (inactive); in [2], 104% (inactive); in test [3] it was 104% (inactive); in [4] (setting [14]), 89.1%; in test [4] (setting [15]), 104%; in [10] it was 107% (inactive). Moreover, in [11], the viability was 93.8% (inactive). Further, the differential viability (reversal) in test [4] (H69AR cells + 2 uM doxorubicin) is 15.2% (inactive). In addition, the inhibition in test [5] is -4.93% (inactive); in [6], -3.64% (inactive); in test [12], 0.135% (inactive). Also, the growth inhibition in test [7] was -1.9% (inactive); in [8] it was 3.45% (inactive). The viability increase in test [9] was -3.97% (inactive). The RAM network inhibition in test [13] was 0.87% (inactive).
Consider `C#CCOC(=O)C1C2C=CC(C2)C1C(=O)O` (stereo not given), for which the viability in [1] was 86% (inactive); in test [2] it was 109% (inactive); in test [3], 93.6% (inactive); in test [4] (setting [14]), 81.7%; in test [4] (setting [15]), 93.6%; in test [10], 103% (inactive). Besides, in test [11], the viability was 96.8% (inactive). Also, in [4] (H69AR cells + 2 uM doxorubicin), the differential viability (reversal) is 11.9% (inactive). Also, the values for the inhibition in [5], in test [6] and in [12] were -6.27% (inactive), 1.45% (inactive) and -0.215% (inactive), respectively. Further, the values for the growth inhibition in test [7] and in test [8] were 2.87% (inactive) and -1.21% (inactive), respectively. For the same compound, in test [9], the viability increase was 0.51% (inactive). For the same compound, the RAM network inhibition in [13] is 2.5% (inactive).
`Cc1cccc(N(CC(=O)N2CCCC2)S(=O)(=O)c2ccccc2)c1C`: the viability in [1] was 106% (inactive); in test [2], 112% (inactive); in test [3] it was 88.5% (inactive); in [4] (setting [14]), 88.8%; in [4] (setting [15]), 88.5%; in [10], 93.9% (inactive). Further, the viability in test [11] is 93.6% (inactive). Besides, in test [4] (H69AR cells + 2 uM doxorubicin), the differential viability (reversal) is -0.32% (inactive). Besides, the inhibition is -2.27% (inactive) in test [5], 1.82% (inactive) in test [6] and 2.05% (inactive) in test [12]. Moreover, the figures for the growth inhibition in [7] and in [8] were -1.1% (inactive) and 4.24% (inactive), respectively. For the same compound, the viability increase in [9] was -1.18% (inactive). The RAM network inhibition in test [13] was 3.22% (inactive).

(Values after PubChem BioAssay.)
